Drawing on PubChem BioAssay, this text covers viability and parasite load remaining for 27 molecules.

Structures are written as SMILES. Where “and” joins values, the source holds several entries; their conditions need not be identical. Equal values may be shown once. Calls of active or inactive are those of the source. Rule as the data show it: active = parasite load remaining mostly below about 12% (no sharp cut-off); inactive = mostly above about 10%.

A short description of this assay: P. berghei load reduction in hepatocytes – cell-based, HepG2, luciferase luminescence, HepG2 viability, primary screen (AID 624349).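 Also: 100% = mean of DMSO negative control wells on the same plate.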 Particulars: P. berghei liver stage in HepG2, luciferase luminescence, concentration not given here; parasite load remaining: stronger effect = lower value; viability: measured here: HepG2 viability without parasites.
Turning to `O=C1N=C(O)CN1N=Cc1ccc(-c2ccc([N+](=O)[O-])cc2)o1`, the viability (in general, a read-out of living cells in per cent, often relative to untreated cells) is 83.3% and the parasite load remaining is 10.7% (inactive).

With `CC(=O)O[C@@]12CO[C@@H]1C[C@H](O)[C@@]1(C)C(=O)[C@H](O)C3=C(C)[C@@H](OC(=O)[C@H](O)[C@@H](NC(=O)OC(C)(C)C)c4ccccc4)C[C@](O)([C@@H](OC(=O)c4ccccc4)[C@H]21)C3(C)C`, the parasite load remaining was 78.3% (inactive) and the viability came out at 76.2%.

For the molecule `CC1c2cccc(O)c2C(O)=C2C(=O)[C@]3(O)C(O)=C(C(N)=O)C(=O)[C@@H](N(C)C)[C@@H]3C[C@@H]21` (some centres undefined), the viability stood at 97.3% and the parasite load remaining was 60.3% (inactive).

In the case of `CO[C@H]1C=CO[C@@]2(C)Oc3c(C)c(O)c4c(O)c(c(C=NN5CCN(C6CCCC6)CC5)c(O)c4c3C2=O)NC(=O)C(C)=CC=C[C@H](C)[C@H](O)[C@@H](C)[C@@H](O)[C@@H](C)[C@H](OC(C)=O)[C@@H]1C`, the viability was determined as 65.4% and the parasite load remaining is 21.3% (inactive).

For the molecule `C=CC1=C(C(=O)O)N2C(=O)[C@@H](NC(=O)C(=NO)c3csc(N)n3)[C@H]2SC1`, the parasite load remaining is 50% (inactive) and the viability is 69.3%.

In the case of `C[C@H]1O[C@@H](O[C@H]2[C@@H](O)C[C@H](O[C@H]3[C@@H](O)C[C@H](O[C@H]4CC[C@@]5(C)[C@H](CC[C@@H]6[C@@H]5C[C@@H](O)[C@]5(C)C(C7=CC(=O)OC7)CC[C@]65O)C4)O[C@@H]3C)O[C@@H]2C)C[C@H](O)[C@@H]1O` (some centres undefined), the parasite load remaining is -5.28% (inactive) and the viability amounted to 8.28%.

Turning to `CON=C(C(=O)N[C@@H]1C(=O)N2C(C(=O)O)=C(COC(N)=O)CS[C@H]12)c1ccco1`, the viability came to 88.2% and the parasite load remaining was 58.2% (inactive).

As to `Cc1cc(=O)oc2cc(NC(=O)C3CCC(=O)N3)ccc12` (centres undefined), the viability was determined as 136% and the parasite load remaining was 62.4% (inactive).

Consider `N[C@@H](C(=O)N[C@@H]1C(=O)N2C(C(=O)O)=C(CSc3cn[nH]n3)CS[C@H]12)c1ccc(O)cc1` (tested in a mixture with another compound), for which the parasite load remaining was 100% (inactive) and the viability stood at 72.4%.

With `CN1CCN2c3ncccc3Cc3ccccc3[C@@H]2C1`, the viability was found to be 95.7% and the parasite load remaining was 60.5% (inactive).

Turning to `C=CC[C@@H]1C=C(C)C[C@H](C)C[C@H](OC)[C@H]2O[C@@](O)(C(=O)C(=O)N3CCCC[C@H]3C(=O)O[C@H](/C(C)=C/[C@@H]3CC[C@@H](O)[C@H](OC)C3)[C@H](C)[C@@H](O)CC1=O)[C@H](C)C[C@@H]2OC`, the viability turned out to be 72.5% and the parasite load remaining was 77.5% (inactive).

In the case of `CO[C@H]1C=CO[C@@]2(C)Oc3c(C)c(O)c4c(O)c(c5c(c4c3C2=O)NC2(CCN(CC(C)C)CC2)N=5)=NC(=O)C(C)=CC=C[C@H](C)[C@H](O)[C@@H](C)[C@@H](O)[C@@H](C)[C@H](OC(C)=O)[C@@H]1C`, the parasite load remaining is 46.3% (inactive) and the viability came to 56.4%.

As to `CN(C)S(=O)(=O)c1ccc2c(c1)/C(=C\CCN1CCNCC1)c1ccccc1S2`, the parasite load remaining was -2.22% (inactive) and the viability was 1.35%.

In the case of `CCC(=O)NS(=O)(=O)c1ccc(-c2c(-c3ccccc3)noc2C)cc1`, the parasite load remaining was 75.3% (inactive) and the viability was 68.9%.

Turning to `C[C@]12C=CC(=O)C=C1CC[C@@H]1[C@@H]2[C@@H](O)C[C@@]2(C)[C@H]1CC[C@]2(O)C(=O)COC(=O)CCC(=O)O`, the parasite load remaining is 128% (inactive) and the viability is 72.6%.

As for `CN(C)CC/C=C1/c2ccccc2COc2ccccc21`, the viability is 73% and 104% and 60.2%; the parasite load remaining was 72.1% (inactive) and 22.2% (inactive) and 49.1% (inactive).

On to `CC(=O)NCCCCCCNC(C)=O`, for which the parasite load remaining was 100% (inactive) and the viability was found to be 66.5%.

Consider `CO[C@H]1C=CO[C@@]2(C)Oc3c(C)c(O)c4c(O)c(c5c(nc6cc(C)ccn65)c4c3C2=O)NC(=O)C(C)=CC=C[C@H](C)[C@H](O)[C@@H](C)[C@@H](O)[C@@H](C)[C@H](OC(C)=O)[C@@H]1C`, for which the parasite load remaining is 97.9% (inactive) and the viability amounted to 78.8%.

In the case of `CO[C@H]1O[C@@H]2O[C@@]3(C)CC[C@H]4[C@H](C)CC[C@@H]([C@H]1C)[C@@]24OO3`, the viability amounted to 66.6% and the parasite load remaining is 32% (inactive).

With `CC(C)CC(NC(=O)C(COC(C)(C)C)NC(=O)C(Cc1ccc(O)cc1)NC(=O)C(CO)NC(=O)C(Cc1c[nH]c2ccccc12)NC(=O)C(Cc1cnc[nH]1)NC(=O)C1CCC(=O)N1)C(=O)N[C@@H](CCCN=C(N)N)C(=O)N1CCCC1C(=O)NNC(N)=O` (some centres undefined), the viability was 90.6% and the parasite load remaining was 82.9% (inactive).

As for `COCCCCC(=NOCCN)c1ccc(C(F)(F)F)cc1`, the parasite load remaining was 46.6% (inactive) and the viability worked out at 56.9%.

Consider `CCN(CC)CCOc1ccc(C(=C(Cl)c2ccccc2)c2ccccc2)cc1`, for which the parasite load remaining is -4.11% (inactive) and the viability stood at 3.72%.

As to `CO[C@H]1/C=C/O[C@@]2(C)Oc3c(C)c(O)c4c(O)c(c(C=NN5CCN(C6CCCC6)CC5)c(O)c4c3C2=O)NC(=O)/C(C)=C\C=C\[C@H](C)[C@H](O)[C@@H](C)[C@@H](O)[C@@H](C)[C@H](OC(C)=O)[C@@H]1C`, the viability was found to be 92% and the parasite load remaining was 21% (inactive).

For `O=C1CN(N=Cc2ccc([N+](=O)[O-])o2)C(=O)N1`, the parasite load remaining is 0.39% (inactive) and the viability was 54.9%.

In the case of `C=CC1=C(C(=O)O)N2C(=O)[C@@H](NC(=O)C(=NOCC(=O)O)c3csc(N)n3)[C@H]2SC1`, the viability was determined as 69.9% and the parasite load remaining was 68.9% (inactive).

Turning to `COc1cc(N)c(Cl)cc1C(=O)N[C@@H]1CCN(CCCOc2ccc(F)cc2)C[C@@H]1OC`, the parasite load remaining was 13.5% (inactive) and the viability is 57.3%.

In the case of `COCC1=C(C(=O)OC(C)OC(=O)OC(C)C)N2C(=O)[C@@H](NC(=O)C(=NOC)c3csc(N)n3)[C@H]2SC1` (some centres undefined), the parasite load remaining was 83.9% (inactive) and the viability turned out to be 70.5%.
